PubChem BioAssay (NCI)
About 83,000 compounds went through this panel and 20% of them were active in at least one assay; those are over-represented in the sample as a whole.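 Growth was measured after 48 h exposure to one concentration of compound in 96-well plates. Values under 10 count as active.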 Unmarked numbers belong to inactive results. Calls of active or inactive are those of the source.

What was measured:
Experiment in all cases: NCI-60 one-dose screen, 48 h (100 = growth as untreated, 0 = no growth, -100 = all killed)
Details in all cases: 10 µM unless noted
DU-145 prostate = tested on: DU-145 prostate
K-562 leukemia = tested on: K-562 leukemia
MALME-3M melanoma = tested on: MALME-3M melanoma
MDA-MB-231 breast = tested on: MDA-MB-231 breast
RXF 393 renal = tested on: RXF 393 renal
SF-268 CNS = tested on: SF-268 CNS
SF-295 CNS = tested on: SF-295 CNS
SF-539 CNS = tested on: SF-539 CNS
UACC-257 melanoma = tested on: UACC-257 melanoma
M14 melanoma = tested on: M14 melanoma
HCT-15 colon = tested on: HCT-15 colon
HT29 colon = tested on: HT29 colon
SNB-75 CNS = tested on: SNB-75 CNS
SNB-19 CNS = tested on: SNB-19 CNS
U251 CNS = tested on: U251 CNS
PC-3 prostate = tested on: PC-3 prostate
SK-MEL-5 melanoma = tested on: SK-MEL-5 melanoma
UACC-62 melanoma = tested on: UACC-62 melanoma
LOX IMVI melanoma = tested on: LOX IMVI melanoma
SK-MEL-28 melanoma = tested on: SK-MEL-28 melanoma

SMILES	growth (DU-145 prostate)	growth (K-562 leukemia)	growth (MALME-3M melanoma)	growth (MDA-MB-231 breast)	growth (RXF 393 renal)	growth (SF-268 CNS)	growth (SF-295 CNS)	growth (SF-539 CNS)	growth (UACC-257 melanoma)	growth (M14 melanoma)	growth (HCT-15 colon)	growth (HT29 colon)	growth (SNB-75 CNS)	growth (SNB-19 CNS)	growth (U251 CNS)	growth (PC-3 prostate)	growth (SK-MEL-5 melanoma)	growth (UACC-62 melanoma)	growth (LOX IMVI melanoma)	growth (SK-MEL-28 melanoma)
CC1=C(CCC(C)NCc2ccc(OCCCN3CCCCC3)cc2)C(C)(C)CCC1 (stereo not given)	-49.1% (active)	-46.6% (active)	-80.5% (active)	-73.4% (active)	-89.1% (active)	-76.8% (active)	-70% (active)	-85.3% (active)	-76.1% (active)	-81% (active)	-67.2% (active)	-81.9% (active)	-59.7% (active)	-45.7% (active)	-85.6% (active)	-56.1% (active)	-94.6% (active)	-77% (active)	-88.7% (active)	-83.4% (active)
COc1cc2c(c(OC)c1OC)C(=O)CC(c1cccc(NC(=O)c3ccc(C#N)cc3)c1)O2 (stereo not given)	83.6%	48.6%	83.7%	79.9%	97.3%	86.5%	77.9%	92.7%	72.3%	64.4%	75.7%	84.9%	74.9%	92%	80.5%	53%	43.2%	33.9%	65.7%	90.6%
CCCCNc1nnc2n(Cc3ccccc3)c(=O)c3c4c(sc3n12)CCCC4	38.3%	41.2%	40.3%	54.9%	63.2%	63.6%	48.4%	47.1%	54.1%	56.3%	30.5%	24.8%	66.4%	56.5%	48.5%	42.7%	27.7%	32.5%	30.2%	60.7%
CN(C)c1ccc(/C=C(\C#N)c2cc3ccccc3[nH]2)cc1	24.5%	14%	63.9%	31.9%	28.9%	39.8%	8.98% (active)	6.06% (active)	57.1%	9.05% (active)	23.6%	5.51% (active)	10.9%	29.5%	17.4%	28.3%	13%	30.9%	27.6%	54.7%
O=C1/C(=C/c2ccc(F)cc2)CN(C(=O)C(Cl)Cl)C/C1=C\c1ccc(F)cc1	-96.5% (active)	-6.01% (active)	-34.9% (active)	-39.8% (active)	-91.8% (active)	-30.9% (active)	-75.9% (active)	-97% (active)	-43.3% (active)	-68.5% (active)	-57.9% (active)	-24.7% (active)	-61.2% (active)	-87% (active)	-95.5% (active)	-74.3% (active)	-64.9% (active)	-61.1% (active)	-90.2% (active)	-72.1% (active)
COc1ccc(/C=C/C(=O)c2cc3c(N)c(C(=O)Nc4cccc(Cl)c4C)sc3nc2C)cc1	7.29% (active)	13%	45.8%	-12.3% (active)	-17.3% (active)	11.7%	13.1%	-40.6% (active)	63%	-6.38% (active)	5.62% (active)	-2.08% (active)	21.3%	5.32% (active)	-20% (active)	22.7%	-28.9% (active)	26.9%	-44.6% (active)	43.7%
O=C1/C=C/[C@@H](O)[C@@H]2C[C@@H](O)C[C@H]2/C=C/CCC[C@H](CCO)O1	16.6%	17.7%	-11.4% (active)	-83.1% (active)	-7.43% (active)	12.4%	12.1%	31.7%	27%	12.3%	10%	-2.5% (active)	33.1%	31.4%	20.7%	19.6%	-94.6% (active)	25.3%	-61.4% (active)	-3.47% (active)
C[C@H](C(=O)N(CCc1ccc(Cl)c(Cl)c1)Cc1cncs1)[C@@H]1CC[C@H](C[C@H](C)n2cc(CN3CCC(c4ccc(Cl)cc4)CC3)nn2)O1	112%	-75.9% (active)	101%	93.5%	103%	102%	99.2%	101%	102%	99.1%	99.6%	102%	97.6%	94.5%	100%	86.5%	101%	90.3%	98.3%	102%
O=C(CN1CCN(c2cc3c(cc2F)c(=O)c(C(=O)O)cn3C2CC2)CC1)N/N=C/c1ccco1	106%	95%	92.2%	98.7%	112%	93.8%	100%	93.2%	93.9%	96.6%	102%	104%	87.9%	99.7%	96.7%	93.5%	94.5%	93.5%	90.8%	97.9%
CC1=C(C(=O)Nc2ccccc2)C(c2ccc3c(c2)OCO3)NC(=S)N1 (stereo not given)	111%	118%	100%	106%	129%	106%	105%	102%	107%	93%	101%	109%	107%	96.2%	104%	95.3%	102%	97.5%	96.2%	112%
O=C(CC(=O)Nc1cccc(C(=O)O)c1)Nc1cccc(C(=O)O)c1	121%	111%	104%	104%	111%	104%	106%	90.5%	97.7%	96.6%	106%	97.6%	73.3%	102%	104%	92.5%	100%	94.6%	103%	100%
Cc1ccc2c(-c3nnc(N)s3)cc(=O)oc2c1C	116%	87.3%	104%	96.5%	106%	102%	97.4%	102%	106%	101%	96.9%	106%	92.6%	104%	99.7%	97.1%	101%	94.8%	101%	102%
Cc1ccc2nc(NC(=O)CSc3nc(-c4ccccc4)c(C#N)c4nnnn34)sc2c1	119%	97.8%	109%	113%	120%	113%	103%	100%	108%	99.5%	113%	106%	96.6%	102%	104%	99.7%	102%	94.7%	96.3%	111%
Cc1ccc(S(=O)(=O)Oc2ccc3sc4cccc(NCCN(C)C)c4c(=O)c3c2)cc1	-89.5% (active)	-64.6% (active)	-99.4% (active)	-96.7% (active)	-87.4% (active)	-82.1% (active)	-92.3% (active)	-95.3% (active)	-80.6% (active)	-84.9% (active)	-94.2% (active)	-60.6% (active)	-92.9% (active)	-60% (active)	-78.6% (active)	-86.4% (active)	-99% (active)	-98.2% (active)	-96.5% (active)	-92.4% (active)
S=C(c1ccc2c(c1)OCO2)N1CCN(c2cccc(Cl)c2)CC1	-0.195% (active)	29%	40.7%	36.2%	42.1%	41%	9.3% (active)	-4.83% (active)	54%	13.5%	24.1%	4.72% (active)	12.5%	40.4%	28.5%	15.9%	-10.8% (active)	25.4%	45.4%	53.5%
